# Only some compounds are listed: those with a hit (about 0.86% of all), similar ones and a draw of the others.
# HIV TAR-Tat – HIV-1 TAR-Tat binding disruption | HIV-1 TAR RNA, Tat peptide displacement FRET; hits give high values | z-score (concentration not given with the values) | 0.6% of 100,000 active; active = z-score of 3 or more in at least 2 runs
# CDC25B CDK2 inh – human CDC25B-CDK2/CyclinA binding inhibition; HTRF CDC25B-CDK2/CyclinA binding, anti-His/anti-Flag; hits give high values; z-score (concentration not given with the values); 0.72% of 94,000 active; in the data active = z-score above about 3.2
# * hit, by the source's call; . = not tested or not shown.
SMILES,HIV TAR-Tat,CDC25B CDK2 inh
CSc1ccc(NC(=O)C2CCN(c3cnccn3)CC2)cc1,0.89,0.79
O=C(Nc1ccc(-c2nc3ccccc3o2)cc1)c1nc(-n2cnnc2)ccc1Br,7.2*,.
COc1ccc(-n2ccnc(OC)c2=O)cc1,2.1,-1.4
Cc1ccc(C2CC(=O)N3CN(c4ccc(Br)cc4)CSC3=C2C#N)o1 (stereo not drawn),-1.9,7.3*
CCN1CCN(c2cc(NC(C)C)c3c4c(onc24)-c2ccccc2C3=O)CC1,5.7*,-1.8
O=S(=O)(NC1CCCc2ccccc21)c1cc(-c2noc(C3CC3)n2)cs1 (stereo not drawn),1.7,.
CN(C)c1ccc(C(O)C(=O)c2cccs2)cc1 (stereo not drawn),0.09,0.08
O=C1c2cccc3c(N4CCOCC4)ccc(c23)C(=O)N1c1cc(Cl)ccc1O,-4.8,9.7*
CC(NC(=O)C(=O)N1CCCCC1)C(c1cccs1)N1CCOCC1 (stereo not drawn),0.93,0.55
Cc1cc(-c2ccc(C)c(S(=O)(=O)N3CCCC(CN4CCc5ccccc5C4)C3)c2)on1 (stereo not drawn),1.1,.
Cc1cc(C)n(CC(C)O)c(=O)c1C#N (stereo not drawn),0.95,16*
CC[n+]1c(C)n(-c2ccccc2)c2ccccc21,1.8,-1.2
CCOc1ccc(S(=O)(=O)NC2CCCCC2)cc1-c1nc(C)no1,1.1,-2.5
Cc1nn(C(C)C(=O)N2CCN(c3ccc(Cl)cc3)CC2)c(=O)c2c1sc1ccccc12 (stereo not drawn),0.69,-1.9
CC(=O)Oc1ccc(OC(C)=O)c2c1C(=O)c1ccccc1C2=O,.,17*
NC(C(=O)O)C1CCCCC1 (stereo not drawn),.,-0.39
Cn1c(NC(=O)C2CCCN(C(=O)c3cnn(-c4ccccc4)c3-n3cccc3)C2)nc2ccccc21 (stereo not drawn),1.8,-0.84
CSc1nc2c(c(=O)[nH]1)C(c1ccc(O)c(O)c1)CC(=O)N2 (stereo not drawn),18*,5.6
CCCN1C(=O)c2[nH]nc(-c3ccc(F)cc3)c2C1c1ccc(O)cc1 (stereo not drawn),0.84,3.9
CCOC(=O)c1ccc(NC(=S)NC(NC(=O)c2ccccc2Br)C(Cl)(Cl)Cl)cc1 (stereo not drawn),.,1.8
COc1cc(CNc2ccc3[nH]c(=O)[nH]c3c2)cc(Br)c1OCc1ccc(F)cc1,-2.9,7.2*
COc1ccc(C2=NN3C(C2)c2ccccc2OC3c2ccncc2)cc1OC (stereo not drawn),-0.61,-0.92
O=C(CSc1nccn1Cc1ccc(F)cc1)NCc1ccc2c(c1)OCO2,0.71,.
N#CC1=C2SCN(c3ccccc3F)CN2C(=O)CC1c1ccccc1 (stereo not drawn),0.23,6.5*
CN(CC(=O)NCCN(C)C1CCCCC1)c1nnc(N2CCCC2=O)s1,1,.
SMILES,HIV TAR-Tat,CDC25B CDK2 inh
CN(CCNC(=O)c1c2c(nc3ccccc13)C(=O)N(C1CCCCC1)C2)Cc1ccccc1,0.62,.
CC1CN(C(=O)Nc2ccc(F)cc2)c2cc(Cl)ccc2O1 (stereo not drawn),0.53,-2.6
O=C(NC1CC1)c1ccc2cccc(O)c2n1,1.7,.
COc1ccccc1C(O)(c1ccc(F)cc1)C(CN1CCOCC1)c1ccccc1 (stereo not drawn),0.98,1.5
COc1ccc(-c2noc(CC3CCCCC3)n2)cc1OC,1.6,16*
Cc1c(NS(=O)(=O)c2cccc3nsnc23)c(-n2cnnc2)nn1C,-0.65,-2.5
Cc1cc(Nc2cccc(Cl)c2)n2nc(-c3ccco3)nc2n1,0.68,.
CCC(C(=O)Nc1cccc(F)c1)n1nc(C)c2sc3ccccc3c2c1=O (stereo not drawn),2.6,-1.5
CCOC(=O)CCCn1c(=O)c2cccn2c2cccnc21,0.57,-1.1
Cc1cc(=O)oc2cc(O)cc(O)c12,1.2,.
O=C1C=CC(=C(c2ccc(O)cc2)c2ccc(O)cc2)C=C1,-0.04,.
O=C1CCC(=O)N1c1ccc(S(=O)(=O)Oc2cccc(C(F)(F)F)c2)cc1,.,-0.2
CCCc1nn2c(=O)cc(CSc3nc(-c4ccco4)nc4cc(=O)[nH]n34)nc2s1,0.67,.
Cn1c(C(=O)Nc2ccc(S(N)(=O)=O)cc2)cc2c(=O)n3ccccc3nc21,27*,.
Cc1nn2c(=O)cc(CN(C)c3ccccc3)nc2s1,0.36,.
COCCCNC(=O)C1CCCN(c2nn3c(=O)c4c(nc3s2)CCCC4)C1 (stereo not drawn),1.4,.
COc1cccc(C2C3(C#N)C(N)=NC4(OCCO4)C23C#N)c1 (stereo not drawn),.,-1.3
CCOc1ccc(C(=O)Nc2ccc3c(c2)C(=O)c2ccccc2C3=O)cc1,.,0.8
Cc1cc(Nc2ccc(N3CCN(C)CC3)cc2)nc(C)n1,-1.6,11*
O=C(Nc1ccc2c(c1)OCCO2)C1CCN(S(=O)(=O)c2ccc(Br)cc2)CC1,1.6,4.6*
CCOc1ccccc1NC(=O)C(CC)Sc1nnc(C)n2c1cc1sccc12 (stereo not drawn),2.1,.
O=C(O)c1cc(=O)c(O)c2c(O)c(O)ccc2c1,25*,.
